Compounds without any hit were thinned out: in the full panel of roughly 83,000, 20% have a hit.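 Growth was measured after 48 h exposure to one concentration of compound in 96-well plates. Values under 10 count as active.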 Unmarked numbers belong to inactive results. The source made the active and inactive calls.

Test systems include HCT-15 colon; HT29 colon; SNB-75 CNS; SNB-19 CNS; U251 CNS; PC-3 prostate; SK-MEL-5 melanoma; UACC-62 melanoma; LOX IMVI melanoma; SK-MEL-28 melanoma.
What all share (assay): NCI-60 one-dose screen, 48 h (100 = growth as untreated, 0 = no growth, -100 = all killed)
What all share (conditions): 10 µM unless noted

Turning to `C/C(=N/NC(=O)Cn1c2ccccc2c2ccncc21)c1cccs1`, the growth in the test with HCT-15 colon is 99.8%; in the test with HT29 colon, 89.5%; in the test with SNB-75 CNS, 104%; in the test on SNB-19 CNS, 94.9%; with U251 CNS, 97.5%; with PC-3 prostate, 99.2%. Moreover, the growth in the test with SK-MEL-5 melanoma was 99.4%; in the test with UACC-62 melanoma, 95.8%; in the test on LOX IMVI melanoma, 104%; with SK-MEL-28 melanoma, 108%.
For `N#Cc1c(N)nc(Cl)c(C#N)c1C(=O)c1ccccc1`, the growth was 18.4% with HCT-15 colon; 18.3% with HT29 colon; 50% in the test with SNB-75 CNS; 31.2% in the test with SNB-19 CNS; 30.1% in the test with U251 CNS; 37.5% in the test with PC-3 prostate. The growth in the test with SK-MEL-5 melanoma is 23.1%; in the test with UACC-62 melanoma, 36.3%; in the test on LOX IMVI melanoma, 12%; in the test with SK-MEL-28 melanoma it was 11.6%.
In the case of `COc1cc(C(=O)NNC(=O)c2ccccc2O)cc(OC)c1OC`, the growth is 105% in the test with HCT-15 colon; 80.6% with HT29 colon; 79.2% in the test with SNB-75 CNS; 93.3% in the test on SNB-19 CNS; 91.6% in the test on U251 CNS; 70.9% with PC-3 prostate. Besides, the growth in the test on SK-MEL-5 melanoma is 86.9%; in the test with UACC-62 melanoma, 81.3%; in the test on LOX IMVI melanoma it was 102%; in the test on SK-MEL-28 melanoma, 109%.
Take `Cc1cc(C)c(O)c(C(=O)CC(Br)C(=O)O)c1` (stereo not given): the growth with HCT-15 colon is 103%; in the test with HT29 colon, 99.1%; in the test on SNB-75 CNS, 102%; in the test on SNB-19 CNS, 108%; with U251 CNS, 100%; in the test on PC-3 prostate it was 89.7%. Also, the growth was 101% in the test on SK-MEL-5 melanoma, 95.7% in the test with UACC-62 melanoma, 93.1% in the test on LOX IMVI melanoma and 101% with SK-MEL-28 melanoma.
As for `C/C(=N\N=C1/SCC(=O)N1c1ccccc1)c1ccco1`, the growth in the test with HCT-15 colon was 112%; in the test on HT29 colon it was 136%; with SNB-75 CNS, 185%; in the test on SNB-19 CNS, 113%; in the test on U251 CNS it was 102%; in the test on PC-3 prostate it was 94.7%. Besides, the growth with SK-MEL-5 melanoma was 88.8%; in the test with UACC-62 melanoma it was 122%; with LOX IMVI melanoma it was 94.2%; in the test with SK-MEL-28 melanoma, 112%.
On to `C=C1C(=O)O[C@H]2[C@H]1CC/C(COC(=O)c1cccc3ccccc13)=C\CC[C@@]1(C)O[C@@H]21`, for which the growth in the test with HCT-15 colon is -46.9% (active); with HT29 colon it was -84.2% (active); with SNB-75 CNS, 29%; with SNB-19 CNS it was 10.5%; in the test with U251 CNS, -83.7% (active); in the test with PC-3 prostate, -70.9% (active). Also, the growth in the test on SK-MEL-5 melanoma is -89% (active); with UACC-62 melanoma it was -76.9% (active); in the test with LOX IMVI melanoma, -92.2% (active); with SK-MEL-28 melanoma, -56.7% (active).
For the compound `N#CC1=C(N)Oc2c(ccc3ccccc23)C1c1cc(=O)oc2ccc(Cl)cc12` (stereo not given), the growth with HCT-15 colon was 25.8%; in the test with HT29 colon, 6.85% (active); with SNB-75 CNS, 20.2%; in the test with SNB-19 CNS, 33.4%; in the test on U251 CNS it was 24.4%; in the test with PC-3 prostate, 18.2%. For the same compound, the growth was 28.3% in the test with SK-MEL-5 melanoma, 36.5% in the test on UACC-62 melanoma, 42% with LOX IMVI melanoma and 62.9% with SK-MEL-28 melanoma.
Take `CCCCCCCCCCCCCCCC(=O)NS(=O)(=O)OC[C@H]1O[C@@H](n2cnc3c(N)ncnc32)[C@H](O)[C@@H]1O`: the growth in the test on HCT-15 colon is -8.55% (active); in the test on HT29 colon it was -17.1% (active); in the test with SNB-75 CNS, -41.6% (active); in the test on SNB-19 CNS, -53.7% (active); in the test with U251 CNS, -87.5% (active); with PC-3 prostate it was -52.4% (active). Moreover, the growth in the test with SK-MEL-5 melanoma was -88.8% (active); in the test on UACC-62 melanoma, -48.9% (active); with LOX IMVI melanoma, -64.8% (active); in the test on SK-MEL-28 melanoma, -59.7% (active).
Consider `COc1cc2c(cc1OC)-c1c(oc3c4c(ccc3c1=O)OC(C)(C)C=C4)CO2`, for which the growth in the test on HCT-15 colon is 82.8%; in the test on HT29 colon, 89.5%; in the test with SNB-75 CNS, 75.8%; with SNB-19 CNS it was 75.5%; in the test with U251 CNS it was 88.6%; in the test on PC-3 prostate, 75.1%. Further, the growth in the test with SK-MEL-5 melanoma is 23.8%; in the test on UACC-62 melanoma, 61.1%; in the test on LOX IMVI melanoma it was 63%; with SK-MEL-28 melanoma, 93.8%.
Turning to `O=C1c2ccccc2OC=C(c2ccccc2)N1CCCCNc1ccc(F)cc1`, the growth in the test with HCT-15 colon was 90.3%; in the test with HT29 colon, 76.9%; in the test with SNB-75 CNS, 90.7%; in the test on SNB-19 CNS, 87.3%; in the test on U251 CNS, 81.8%; in the test on PC-3 prostate it was 47.2%. Further, the growth in the test with SK-MEL-5 melanoma was 94.3%; with UACC-62 melanoma, 76.3%; in the test on LOX IMVI melanoma, 86.1%; with SK-MEL-28 melanoma, 104%.
Consider `CCCCOc1nc2ccc(Cl)cc2cc1/C=C/C(=O)/C=C/c1ccc(Cl)cc1`, for which the growth with HCT-15 colon was 81.9%; in the test with HT29 colon, 25.2%; in the test with SNB-75 CNS, 86.4%; in the test on SNB-19 CNS, 93.9%; in the test on U251 CNS it was 35.3%; in the test with PC-3 prostate, 57.5%. Besides, the growth is 49.4% in the test on SK-MEL-5 melanoma, 67.5% in the test on UACC-62 melanoma, 24.1% in the test with LOX IMVI melanoma and 81.9% in the test on SK-MEL-28 melanoma.
Take `Cc1[nH]c2ccc(F)cc2c1CCNC(=O)C1CCN(C(=O)c2ccc(-c3ccccc3)cc2)CC1`: the growth in the test on HCT-15 colon is 35.2%; in the test with HT29 colon, 5.89% (active); with SNB-75 CNS it was 49.1%; in the test on SNB-19 CNS it was 65.3%; in the test with U251 CNS it was 48.7%; with PC-3 prostate, 23.2%. For the same compound, the growth was 27.4% in the test on SK-MEL-5 melanoma, 55% in the test on UACC-62 melanoma, 48.8% with LOX IMVI melanoma and 67.7% with SK-MEL-28 melanoma.
Regarding `COC(=O)/C=C/C(=O)c1cc(C)cc(C)c1O`, the growth in the test with HCT-15 colon was 100%; in the test with HT29 colon, 99.7%; with SNB-75 CNS, 103%; in the test on SNB-19 CNS, 108%; with U251 CNS, 108%; in the test with PC-3 prostate, 102%. The growth is 104% with SK-MEL-5 melanoma, 106% in the test on UACC-62 melanoma, 98.1% in the test with LOX IMVI melanoma and 102% with SK-MEL-28 melanoma.
